Molecules are shown by their SMILES. Inconclusive results are not listed. Some structures have more than one record in an assay (separate samples or runs), and their calls can disagree. The source made the active and inactive calls. Calls follow the shape of the dose curve; as a rule, active = well fitted curve in the direction sought with a large enough effect; inconclusive = small, poorly fitted or top-dose-only effect, or another doubt; inactive = no such curve, though single readings can be large; an effect the other way counts as inactive or inconclusive.

In experiment [1] the target is Thioredoxin reductase 1, cytoplasmic (Rattus norvegicus) (UniProt O89049). Description: qHTS Assay for Inhibitors of Mammalian Selenoprotein Thioredoxin Reductase 1 (TrxR1) (AID 488773).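 Also: drop in NADPH fluorescence over an 8 min run after selenite addition; nearly all actives have a fitted effect of over 40% in size.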 To be noted: purified TrxR1 enzyme activity; Potency: inhibition; series mostly up to 57.1 µM. The method, boiled down:
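Steps: enzyme (90 nM) plus NADPH (400 uM final), 5 min at ~22 deg C; compound added, 15 min; selenite (400 uM final) added; fluorescence followed for 8 min. Concentration-response curves derived from the normalized delta values.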
A general note: In qHTS, concentration-response curves come from the screen itself.

Experiment [2] addresses Flap endonuclease 1 (Homo sapiens) (UniProt P39748). The experiment is described as follows: qHTS Validation Assay for the Inhibitors of Human Flap endonuclease 1 (FEN1) (AID 488816). To be noted: FEN1 nuclease activity, fluorogenic DNA substrate; series mostly up to 57.1 µM. The method, boiled down: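 Readings taken at 0 and 15 min after starting the reaction with 50 nM (final) substrate supplied the signal. Compounds had first sat with 10 nM FEN1 reagent for 15 min at room temperature. Values come from Hill-equation concentration-response fits.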

For experiment [3], the target named is M-phase phosphoprotein 8 (Homo sapiens) (UniProt Q99549). Description: qHTS Validation Assay for Inhibitors for MPP8 Chromodomain Interactions with Methylated Histone Tails (AID 488949). Also: nearly all actives have a fitted effect of over 55% in size. Also: potency is read from the fitted curve at half-maximal effect. The settings on record: AlphaScreen MPP8 binding to H3K9me3 peptide; series mostly up to 57.1 µM. The method, boiled down: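 Chemiluminescent proximity assay: histidine-tag capture via nickel acceptor beads, biotin peptide via streptavidin donor beads. Protein and peptide each at 50 nM, pH 7.4, with 30 min incubations at room temperature for complex formation, compound exposure and bead binding.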
Chain of M-phase phosphoprotein 8 (Homo sapiens) (Q99549 whole entry, looked up): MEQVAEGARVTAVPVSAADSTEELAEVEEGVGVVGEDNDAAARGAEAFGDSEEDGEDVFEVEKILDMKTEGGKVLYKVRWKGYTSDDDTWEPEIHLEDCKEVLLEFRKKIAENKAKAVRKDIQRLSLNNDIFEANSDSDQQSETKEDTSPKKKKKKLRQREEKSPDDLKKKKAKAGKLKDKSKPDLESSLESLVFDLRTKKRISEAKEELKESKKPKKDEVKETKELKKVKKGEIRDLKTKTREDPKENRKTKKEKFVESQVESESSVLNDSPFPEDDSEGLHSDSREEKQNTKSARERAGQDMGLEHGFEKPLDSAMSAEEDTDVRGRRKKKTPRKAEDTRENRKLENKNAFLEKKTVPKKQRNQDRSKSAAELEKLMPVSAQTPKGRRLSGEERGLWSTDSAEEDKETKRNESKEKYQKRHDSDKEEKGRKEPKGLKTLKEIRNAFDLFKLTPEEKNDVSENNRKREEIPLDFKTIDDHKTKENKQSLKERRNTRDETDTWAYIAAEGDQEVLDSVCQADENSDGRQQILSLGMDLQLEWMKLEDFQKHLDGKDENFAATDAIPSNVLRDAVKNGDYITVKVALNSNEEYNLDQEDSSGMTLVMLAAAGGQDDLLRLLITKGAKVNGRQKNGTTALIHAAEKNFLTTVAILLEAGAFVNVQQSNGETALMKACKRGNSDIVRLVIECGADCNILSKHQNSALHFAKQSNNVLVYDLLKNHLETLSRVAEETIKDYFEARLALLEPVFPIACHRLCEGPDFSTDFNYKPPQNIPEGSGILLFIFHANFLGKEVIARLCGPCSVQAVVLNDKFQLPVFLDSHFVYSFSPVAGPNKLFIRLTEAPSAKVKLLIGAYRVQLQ

Experiment [4] has as its target Chromobox protein homolog 1 (Homo sapiens) (UniProt P83916). Description: qHTS Validation Assay for Inhibitors of HP1-beta Chromodomain Interactions with Methylated Histone Tails (AID 488953). Also: nearly all actives have a fitted effect of over 50% in size. Also: potency is read from the fitted curve at half-maximal effect. The settings on record: HP1-beta chromodomain / methylated histone peptide binding assay; series mostly up to 114 µM. The essentials: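 50 nM HP1-beta + 50 nM biotin-H3(1-18)K9me3, PBS pH 7.4, 0.01% Tween-20, 30 min RT; compound added, 30 min RT; AlphaScreen beads 10 ug/mL final, 30 min dark; luminescence read.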

For experiment [5], the target named is Methanococcus maripaludis chaperonin (MmCpn) (UniProt Q6LX38). Description: High-Throughput Screening for Modulators of Cytosolic Chaperonin Activity: MmCpn Primary Screen (AID 488978). The settings on record: Purified MmCpn ATPase activity, ADP HTRF detection, 10 min; series mostly up to 76.9 µM. The method, boiled down:
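HTRF readout (320 nm excitation, 590/665 nm emission) of ADP generated by 50 nM MmCpn hydrolysing 30 uM ATP during 10 min at 37C; compound preincubated 5 min RT.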
A general note: Time-resolved FRET reads energy transfer from a long-lived donor to a nearby acceptor.

The target of experiment [6] is D(1A) dopamine receptor (Homo sapiens) (UniProt P21728). Description: HTS Assay for Allosteric Agonists of the Human D1 Dopamine Receptor: Primary Screen for Agonists (AID 488981). Also: potency is read from the fitted curve at half-maximal effect. To be noted: Inducible HEK293 T-REx D1 cells, calcium-flux fluorescence, 180 s kinetic; series mostly up to 41.8 µM. The essentials:
(§1)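 Calcium flux in an inducible, force-coupled HEK293 Trex D1 line (overnight at 30 C): agonist mode is the 180 s kinetic read after compound; potentiator mode is the following 180 s read after dopamine at EC20.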

Experiment [7] has the same target. The experiment is described as follows: HTS Assay for Allosteric Agonists of the Human D1 Dopamine Receptor: Primary Screen for Potentiators (AID 488982). To be noted: HEK293 T-REx D1 inducible cells, calcium flux, kinetic fluorescence; series mostly up to 8.37 µM. The method, boiled down:
as §1
On the technique in general: A change in cytosolic calcium serves as a functional read-out for many receptors and channels.

The target is the same in experiment [8]. Description: HTS Assay for Allosteric Agonists of the Human D1 Dopamine Receptor: Primary Screen for Antagonists (AID 488983).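 Also: calcium flux response to an EC80 dopamine challenge measured with no-wash dye; nearly all actives have a fitted effect of over 65% in size.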 Also: potency is read from the fitted curve at half-maximal effect. The settings on record: D1 receptor cell assay, antagonist mode, qHTS titration; series mostly up to 41.8 µM. The essentials:
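Cells are induced with tetracycline and incubated overnight at 30 C, then loaded with calcium dye for 30 to 90 minutes at room temperature. Compound addition is followed by a 180 s read, then an EC80 dopamine addition and another 180 s read.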

Experiment [9] concerns the target Transient receptor potential cation channel subfamily V member 1 (Homo sapiens) (UniProt Q8NER1). The experiment is described as follows: HTS Assay for Compounds that Act as Enhancers of the Vanilloid Receptor 1 (AID 488979). To be noted: TRPV1-expressing cells, enhancer of channel activity, stimulated with capsaicin at EC20; series mostly up to 41.7 µM. The essentials:
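Calcium influx kinetics via Fluo-8 (480/520 nm) in TRPV1-expressing cells, 2000/well cultured overnight at 35.5C. Compound-alone read 3 min (agonist phase), followed by EC20 capsaicin challenge for 2 min (enhancer phase).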

In experiment [10] the target is Thyrotropin receptor (Homo sapiens) (UniProt P16473). Description: qHTS Assay for Antagonists of the Thyroid Stimulating Hormone Receptor (AID 488980). The settings on record: TSHR-expressing cells, cAMP antagonist read-out; series mostly up to 57.5 µM. The method, boiled down:
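Inhibition of TSH-stimulated cAMP accumulation was quantified by homogeneous time-resolved FRET in TSHR-transfected HEK293 cells. Agonist: TSH, 4 nM final (EC80).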

Chain of D(1A) dopamine receptor (Homo sapiens) (P21728 whole entry, looked up): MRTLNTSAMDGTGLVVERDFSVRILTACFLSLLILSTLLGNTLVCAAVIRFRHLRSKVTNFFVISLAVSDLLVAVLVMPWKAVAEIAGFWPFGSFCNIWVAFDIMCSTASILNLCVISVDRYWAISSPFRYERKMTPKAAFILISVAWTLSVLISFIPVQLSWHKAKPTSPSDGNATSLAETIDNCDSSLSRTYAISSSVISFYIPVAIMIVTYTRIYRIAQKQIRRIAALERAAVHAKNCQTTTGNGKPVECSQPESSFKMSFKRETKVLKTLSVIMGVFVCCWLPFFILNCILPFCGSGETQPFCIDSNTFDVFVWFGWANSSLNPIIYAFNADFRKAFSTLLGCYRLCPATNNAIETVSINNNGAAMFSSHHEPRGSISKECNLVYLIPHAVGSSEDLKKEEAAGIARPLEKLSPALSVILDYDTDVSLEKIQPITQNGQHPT
Chain of Thioredoxin reductase 1, cytoplasmic (Rattus norvegicus) (O89049 whole entry, looked up): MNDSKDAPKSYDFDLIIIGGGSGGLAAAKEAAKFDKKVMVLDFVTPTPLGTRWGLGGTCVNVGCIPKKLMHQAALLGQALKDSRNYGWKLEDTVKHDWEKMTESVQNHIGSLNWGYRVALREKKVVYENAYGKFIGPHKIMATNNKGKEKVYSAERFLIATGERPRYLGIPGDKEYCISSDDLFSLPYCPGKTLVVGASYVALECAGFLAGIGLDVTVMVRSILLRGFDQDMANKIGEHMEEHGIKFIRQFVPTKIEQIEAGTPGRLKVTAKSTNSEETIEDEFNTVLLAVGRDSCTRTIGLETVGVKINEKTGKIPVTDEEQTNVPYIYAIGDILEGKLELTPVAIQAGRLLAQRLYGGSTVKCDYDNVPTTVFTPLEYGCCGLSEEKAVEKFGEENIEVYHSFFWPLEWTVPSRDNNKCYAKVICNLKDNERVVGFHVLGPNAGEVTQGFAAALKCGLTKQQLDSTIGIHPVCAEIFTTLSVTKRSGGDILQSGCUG
Chain of Chromobox protein homolog 1 (Homo sapiens) (P83916 whole entry, looked up): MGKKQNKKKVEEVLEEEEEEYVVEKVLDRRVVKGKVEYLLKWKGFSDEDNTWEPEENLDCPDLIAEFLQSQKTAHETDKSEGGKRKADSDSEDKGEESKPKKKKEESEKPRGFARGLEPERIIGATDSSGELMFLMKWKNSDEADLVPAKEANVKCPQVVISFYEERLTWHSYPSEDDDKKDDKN
Chain of Transient receptor potential cation channel subfamily V member 1 (Homo sapiens) (Q8NER1 whole entry, looked up): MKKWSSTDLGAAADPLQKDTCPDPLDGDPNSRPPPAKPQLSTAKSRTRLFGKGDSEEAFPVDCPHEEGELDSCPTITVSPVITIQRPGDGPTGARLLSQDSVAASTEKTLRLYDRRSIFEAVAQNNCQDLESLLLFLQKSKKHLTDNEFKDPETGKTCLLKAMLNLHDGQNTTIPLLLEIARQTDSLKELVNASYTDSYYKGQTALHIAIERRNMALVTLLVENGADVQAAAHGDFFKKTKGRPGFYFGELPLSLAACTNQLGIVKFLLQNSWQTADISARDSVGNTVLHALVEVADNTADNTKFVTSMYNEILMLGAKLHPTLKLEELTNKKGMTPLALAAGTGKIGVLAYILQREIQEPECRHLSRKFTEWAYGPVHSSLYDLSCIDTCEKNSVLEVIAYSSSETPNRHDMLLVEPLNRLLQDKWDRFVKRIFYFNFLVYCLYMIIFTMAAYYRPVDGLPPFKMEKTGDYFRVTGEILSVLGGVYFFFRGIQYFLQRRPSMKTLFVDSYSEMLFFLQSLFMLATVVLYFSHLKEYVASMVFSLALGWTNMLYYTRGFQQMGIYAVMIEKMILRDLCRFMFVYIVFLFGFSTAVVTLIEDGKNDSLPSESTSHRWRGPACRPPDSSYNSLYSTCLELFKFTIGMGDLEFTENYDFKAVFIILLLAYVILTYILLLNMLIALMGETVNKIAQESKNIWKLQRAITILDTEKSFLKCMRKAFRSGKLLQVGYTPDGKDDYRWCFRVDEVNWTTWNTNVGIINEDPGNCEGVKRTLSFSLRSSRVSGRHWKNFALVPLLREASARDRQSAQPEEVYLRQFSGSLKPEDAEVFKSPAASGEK
Chain of Methanococcus maripaludis chaperonin (MmCpn) (Q6LX38 1-543): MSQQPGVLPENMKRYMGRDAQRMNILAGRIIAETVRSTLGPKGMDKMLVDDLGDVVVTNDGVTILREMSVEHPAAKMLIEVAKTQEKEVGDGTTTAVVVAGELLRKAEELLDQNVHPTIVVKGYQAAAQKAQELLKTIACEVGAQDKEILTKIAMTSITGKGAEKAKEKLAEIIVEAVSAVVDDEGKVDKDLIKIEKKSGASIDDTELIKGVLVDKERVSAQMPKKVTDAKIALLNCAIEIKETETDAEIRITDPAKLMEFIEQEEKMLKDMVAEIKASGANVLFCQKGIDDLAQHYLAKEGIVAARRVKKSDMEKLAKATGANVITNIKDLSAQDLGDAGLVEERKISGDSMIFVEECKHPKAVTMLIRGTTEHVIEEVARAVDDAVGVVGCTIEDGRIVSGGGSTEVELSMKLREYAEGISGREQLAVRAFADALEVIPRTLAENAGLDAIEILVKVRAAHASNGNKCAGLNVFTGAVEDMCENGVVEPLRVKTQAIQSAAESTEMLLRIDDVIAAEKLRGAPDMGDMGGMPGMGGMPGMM
Chain of Thyrotropin receptor (Homo sapiens) (P16473 whole entry, looked up): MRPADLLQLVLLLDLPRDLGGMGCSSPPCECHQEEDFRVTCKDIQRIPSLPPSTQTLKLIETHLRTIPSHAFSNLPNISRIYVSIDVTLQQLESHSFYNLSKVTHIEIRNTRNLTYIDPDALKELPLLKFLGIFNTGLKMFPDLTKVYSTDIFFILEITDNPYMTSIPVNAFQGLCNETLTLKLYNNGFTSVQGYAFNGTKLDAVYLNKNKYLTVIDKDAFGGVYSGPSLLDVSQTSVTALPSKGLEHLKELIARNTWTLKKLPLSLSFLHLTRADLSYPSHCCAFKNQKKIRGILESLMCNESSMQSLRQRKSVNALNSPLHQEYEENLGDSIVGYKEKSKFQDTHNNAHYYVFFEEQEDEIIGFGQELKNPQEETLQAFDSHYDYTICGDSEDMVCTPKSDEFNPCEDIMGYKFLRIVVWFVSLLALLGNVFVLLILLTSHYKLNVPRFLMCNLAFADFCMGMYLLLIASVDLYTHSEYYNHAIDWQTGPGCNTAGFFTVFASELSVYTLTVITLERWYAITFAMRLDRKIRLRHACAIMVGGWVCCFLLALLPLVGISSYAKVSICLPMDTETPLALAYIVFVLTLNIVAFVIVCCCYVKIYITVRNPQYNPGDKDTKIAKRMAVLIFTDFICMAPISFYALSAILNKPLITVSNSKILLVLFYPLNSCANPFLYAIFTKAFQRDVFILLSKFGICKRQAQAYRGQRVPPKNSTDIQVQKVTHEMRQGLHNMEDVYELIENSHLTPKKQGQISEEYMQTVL
Chain of Flap endonuclease 1 (Homo sapiens) (P39748 whole entry, looked up): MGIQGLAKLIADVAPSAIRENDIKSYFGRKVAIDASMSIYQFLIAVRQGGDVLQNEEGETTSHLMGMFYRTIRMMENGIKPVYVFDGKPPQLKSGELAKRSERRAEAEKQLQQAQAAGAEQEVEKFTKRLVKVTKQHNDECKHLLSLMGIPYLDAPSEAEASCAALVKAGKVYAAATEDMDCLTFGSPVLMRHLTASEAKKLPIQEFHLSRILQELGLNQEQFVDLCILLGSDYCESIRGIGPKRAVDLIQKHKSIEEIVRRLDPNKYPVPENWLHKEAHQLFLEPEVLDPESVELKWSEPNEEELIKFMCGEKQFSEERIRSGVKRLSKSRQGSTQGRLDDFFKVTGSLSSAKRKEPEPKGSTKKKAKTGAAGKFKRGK

Regarding `NC(=O)c1cn(Cc2c(F)cccc2F)nn1`, the Potency entry in [1], in experiment [2], in experiment [3], in [6], in experiment [7] and in [8] was “inactive” in each case. For the same molecule, the Potency in experiment [4] was 0.006 µM (active). In experiment [5], the result was inactive.
In the case of `CCCCCCCC/C=C\CCCCCCCC(=O)NCc1ccc(O)c(OC)c1`, the Potency entry in [1], in [2], in [3], in experiment [4], in experiment [6] and in experiment [8] was “inactive” in each case. Besides, the molecule was called inactive in experiment [5].
`CCCC(C(=O)OCCN(CC)CC)(c1ccccc1)c1ccccc1`: the Potency entry in experiment [1], in [2], in experiment [3], in [6], in experiment [7] and in experiment [8] was “inactive” each time. Besides, the call in [5], in experiment [9] and in experiment [10] was inactive.
For the molecule `CCCNC(C)C(=O)Nc1ccccc1C` (configuration not stated), the Potency entry in [1], in experiment [2], in experiment [3], in experiment [6], in experiment [7] and in experiment [8] was “inactive” in each case. The call in [5] and in experiment [9] was inactive.
In the case of `Cc1cc(C)c(/C=C2\C(=O)Nc3ccccc32)[nH]1`, the Potency entry in experiment [1], in experiment [2], in experiment [7] and in [8] was “inactive” throughout. The Potency in experiment [3] was 7.94 µM (active) and inactive; in experiment [6], 15.8 µM (active). Further, the outcome in experiment [5] was inactive.
In the case of `CCOC(=O)C1=C(C)NC(C)=C(C(=O)OC)C1c1cccc(Cl)c1Cl` (configuration not stated), the Potency result in experiment [1], in experiment [3], in experiment [4], in [6], in experiment [7] and in experiment [8] was “inactive” in each case. Also, the result in [5], in experiment [9] and in experiment [10] was inactive.
Consider `C[C@]12C=CC(=O)C=C1CC[C@H]1[C@@H]3C[C@@H](O)[C@](O)(C(=O)CO)[C@@]3(C)C[C@H](O)[C@@]12F`, for which the Potency result in [2], in experiment [3], in experiment [4], in [6], in experiment [7] and in [8] was “inactive” each time. Also, the call in experiment [5] and in [9] was inactive.
For the molecule `COc1ccc([C@@H]2Sc3ccccc3N(CCN(C)C)C(=O)[C@@H]2OC(C)=O)cc1`, the Potency entry in experiment [3], in experiment [4], in [6] and in experiment [8] was “inactive” in each case. The outcome in [5] and in [10] was inactive.
With `C[N+](C)(C)CCCCCCCCCC[N+](C)(C)C`, the Potency result in [1], in experiment [3], in experiment [4], in experiment [6], in experiment [7] and in experiment [8] was “inactive” throughout. Besides, the call in experiment [5] and in [9] was inactive.
Consider `C[C@]12CCC(=O)C=C1CC[C@@H]1[C@@H]2C(=O)C[C@@]2(C)[C@H]1CC[C@]2(O)C(=O)CO`, for which the Potency result in [2], in experiment [3], in experiment [6], in experiment [7] and in experiment [8] was “inactive” throughout. Further, the molecule was classed as inactive in experiment [5], in experiment [9] and in [10].
`NC(N)=N/N=C/c1c(Cl)cccc1Cl`: the Potency result in experiment [1], in experiment [3], in [4] and in [6] was “inactive” each time. In addition, the molecule was called inactive in experiment [5] and in experiment [9].
For `CCN(CC)CC(=O)Nc1c(C)cccc1C`, the Potency result in [1], in [2], in experiment [4], in experiment [6], in [7] and in experiment [8] was “inactive” in each case. Further, the outcome in experiment [5], in [9] and in experiment [10] was inactive.
Consider `CC1=C(C)C(=O)C(CCCCC#CCCCC#CCO)=C(C)C1=O`, for which the Potency entry in experiment [2], in experiment [6], in experiment [7] and in experiment [8] was “inactive” in each case. Further, the Potency in experiment [3] and in experiment [4] was 31.6 µM (active) each time. Moreover, the molecule was classed as inactive in experiment [5] and in experiment [9].
Regarding `CC[N+](C)(C)c1cccc(O)c1`, the Potency result in [3], in experiment [4], in experiment [6], in experiment [7] and in experiment [8] was “inactive” each time. Also, the outcome in experiment [5], in experiment [9] and in experiment [10] was inactive.
As for `NCCCNCCSP(=O)(O)O`, the Potency entry in [1], in [3], in experiment [4], in experiment [6], in [7] and in experiment [8] was “inactive” in each case. Moreover, the result in [5], in [9] and in experiment [10] was inactive.
Consider `CCNC(=O)N1CCN(CCCC(c2ccc(F)cc2)c2ccc(F)cc2)CC1`, for which the Potency entry in [1], in [3] and in experiment [7] was “inactive” throughout. The molecule was called inactive in experiment [5] and in experiment [10]. Moreover, the Potency in experiment [6] is 15.8 µM (active).
As for `Cc1ccc(/C(=C\CN2CCCC2)c2ccccn2)cc1`, the Potency result in experiment [1], in experiment [4], in [6], in experiment [7] and in [8] was “inactive” throughout. Moreover, the call in experiment [5] and in experiment [10] was inactive.
For `COC(=O)C1=C(C)NC(C)=C(C(=O)OCCN(C)Cc2ccccc2)C1c1cccc([N+](=O)[O-])c1` (configuration not stated), the Potency result in experiment [1], in [6] and in [7] was “inactive” in each case. In addition, the outcome in experiment [5] and in experiment [9] was inactive. For the same molecule, the Potency in experiment [8] was 7.08 µM (active).
Take `CC(N=C(NC#N)Nc1ccncc1)C(C)(C)C` (configuration not stated): the Potency result in experiment [1], in experiment [3], in experiment [4], in experiment [6], in experiment [7] and in experiment [8] was “inactive” throughout. In addition, the call in [5], in experiment [9] and in experiment [10] was inactive.
`Cc1nnc(SCC2=C(C(=O)O)N3C(=O)[C@@H](NC(=O)Cn4cnnn4)[C@H]3SC2)s1`: the molecule was classed as inactive in [5], in experiment [9] and in experiment [10]. Also, the Potency result in [6], in experiment [7] and in experiment [8] was “inactive” in each case.

The record behind these values is PubChem BioAssay (NCATS).
